Assay outcomes as filed in PubChem BioAssay.
Sampled rows, rich in hits. Any-hit rate of the full collection: about 4.8%.
SMARCA2 act: SMARCA2 (BRM) function activators, primary screen, cell-based, luminescence, high throughput; activation, % at 9.1 µM; MG213 cells, MMTV-luciferase reporter, dexamethasone, overnight; AID 652017, 2013; actives 1% (n = 370,000); in the data active means activation above about 7.8%;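 further: 0% = vehicle wells and 100% = reference activator wells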
ssDAF-12 act: S. stercoralis DAF-12 nuclear receptor activators, primary screen, cell-based, luminescence, HEK293, GRIP1 co-expression, lit1-tk-luc | HEK293 ssDAF-12/GRIP1 lit1-tk-luc reporter; % of 3 µM dafachronic acid response | Nuclear hormone receptor DAF-12 (Strongyloides stercoralis) | activation, % at 6.8 µM | actives 1% (n = 370,000);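 active means activation above the mean over all tested compounds plus 3 SD, cut at about 0.9% in these data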;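 further: 0% = DMSO-only wells and 100% = 3 µM delta7-dafachronic acid wells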
hgDAF12 agonist: H. glycines DAF-12 receptor agonists, primary screen, cell-based, luminescence, HEK293, GAL4 fusion, UAS-luciferase | HEK293 GAL4-hgDAF12 UAS-luciferase reporter, agonist luminescence; normalized to butyrate control | activation, % at 6.8 µM | actives 1.8% (n = 370,000);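 active means activation above a cutoff set at the mean of all screened compounds plus 3 SD, cut at about 10% in these data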;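 further: 0% = DMSO wells and 100% = sodium butyrate wells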
hcDAF-12 act: H. contortus DAF-12 nuclear receptor activators, primary screen, cell-based, luminescence, HEK293, lit1-tk-luc reporter. HEK293 hcDAF-12 lit1-tk-luc reporter; 0% DMSO, 100% Δ7-dafachronic acid. activation, % at 6.8 µM. actives 1.4% (n = 370,000);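 active means activation above the mean of all tested compounds plus 3 SD, cut at about 5.5% in these data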;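 further: 100% = response to 3 µM Δ7-dafachronic acid high control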
DAX1 inh-1: DAX1 (NR0B1) inhibitors on StAR promoter, primary screen, cell-based, luminescence, SF-1 (NR5A1), full-length DAX-1 | HEK293T StAR-luciferase reporter, SF-1/DAX-1 repression relief | inhibition, % at 6.8 µM | actives 1.1% (n = 370,000) | AID 652010, 2013;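 active means inhibition above the mean over all tested compounds plus 3 SD, cut at about 3.6% in these data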;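 further: 0% = DAX-1 cells with DMSO and 100% = cells lacking DAX-1 with DMSO; higher inhibition means more luminescence from relief of DAX-1 repression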
DAX1 inh-2: DAX1 (NR0B1) inhibitors, primary screen, cell-based, HEK293, Gal4-DAX1, luciferase luminescence; Nuclear receptor subfamily 0 group B member 1 (Homo sapiens), P51843; HEK293 Gal4-DAX1 luciferase reporter; inhibition, % at 6.75 µM; actives 0.99% (n = 340,000);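 active means inhibition above the mean over all tested compounds plus 3 SD, cut at about 4.2% in these data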;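 further: 0% = DAX1-transfected cells with DMSO and 100% = empty-vector control cells with DMSO; inhibition shows as a rise in luminescence from relieved DAX1 repression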
SMARCA2 conf: SMARCA2 (BRM) function activators, confirmation, cell-based, luminescence, triplicate; shares compounds with SMARCA2 act; MG213 cells, MMTV-luciferase with dexamethasone, overnight; MG213 cells expressing E1A, Rb sequestered; DMSO wells 0%, reference activator 100%; activation, % at 9.1 µM; actives 30% (n = 3,500);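 active means activation above its plate's cutoff, the mean activation of tested wells plus 3 SD, cut at about 7.9% in these data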
VP16 Luc act: GAL4-VP16 luciferase reporter activation, counter-screen for SMARCA2 (BRM) activator project, cell-based, pG5luc, luminescence, high throughput | shares compounds with SMARCA2 act | HEK293 GAL4-VP16 pG5luc reporter; scaled: DMSO wells 0%, SAHA wells 100% | activation, % at 9.1 µM | actives 41% (n = 3,500) | AID 686939, 2013;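 active means activation above the solvent-only control well mean plus 3 SD, averaged across control plates, cut at about 5.2% in these data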
LXR ag: LXR agonists, Gal4 luciferase reporter, confirmation, counter-screen for hcDAF-12 agonist project, cell-based, luminescence, HEK293, H. contortus campaign; shares compounds with hcDAF-12 act; 3,400 tested, under 10 active; HEK293 Gal4-LXR tk-luc reporter, 24 h; normalized: DMSO 0%, positive control 100%; activation, % at 6.8 µM;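 active means mean percent activation of the reporter above a cutoff set as the average over tested compounds plus their standard deviation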
Target sequence (P55055 whole entry, looked up, the tested form may be a part): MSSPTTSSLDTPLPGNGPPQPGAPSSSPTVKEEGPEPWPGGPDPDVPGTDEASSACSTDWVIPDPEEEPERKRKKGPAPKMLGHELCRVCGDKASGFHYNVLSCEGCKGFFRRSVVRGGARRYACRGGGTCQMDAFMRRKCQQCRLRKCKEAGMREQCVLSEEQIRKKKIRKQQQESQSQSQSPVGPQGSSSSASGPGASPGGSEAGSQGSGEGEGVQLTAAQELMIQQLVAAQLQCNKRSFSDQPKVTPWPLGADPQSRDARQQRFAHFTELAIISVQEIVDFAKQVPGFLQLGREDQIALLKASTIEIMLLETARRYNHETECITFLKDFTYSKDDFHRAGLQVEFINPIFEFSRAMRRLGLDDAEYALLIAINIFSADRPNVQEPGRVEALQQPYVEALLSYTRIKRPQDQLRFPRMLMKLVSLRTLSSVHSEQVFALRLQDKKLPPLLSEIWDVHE
hcDAF12 conf: H. contortus DAF-12 receptor agonists, confirmation, cell-based, luminescence, HEK293, lit1-tk-luc, triplicate; shares compounds with hcDAF-12 act; HEK293 hcDAF-12 lit1-tk-luc reporter; % of Δ7-dafachronic acid response; activation, % at 6.8 µM; actives 61% (n = 3,400); AID 743032, 2013;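 active means mean activation across triplicate tests above the threshold derived from the earlier primary screen, cut at about 5.5% in these data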;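 further: 0% = DMSO only wells and 100% = 3 µM Δ7-dafachronic acid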
hgDAF12 ag: H. glycines DAF-12 receptor agonists, confirmation, cell-based, luminescence, HEK293, GAL4-LBD fusion; shares compounds with hgDAF12 agonist; HEK293 GAL4-hgDAF12 luciferase reporter, agonist mode; percent of butyrate response; activation, % at 6.8 µM; actives 80% (n = 3,300); AID 743050, 2013;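 active means mean activation over triplicate wells above the hit cutoff derived from the earlier primary screen, cut at about 11% in these data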;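 further: 0% = DMSO low control and 100% = 2 mM sodium butyrate high control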
LXRb DAF12 ctr: LXR agonists, Gal4 luciferase reporter, confirmation, counter-screen for hgDAF-12 agonist project, cell-based, luminescence, HEK293, H. glycines campaign. shares compounds with hgDAF12 agonist. 24 h. activation, % at 6.8 µM. 3,300 tested, under 10 active. AID 743051, 2013;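 active means mean activation of the triplicate above a set limit carried over from the primary screen, none filed active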
Numbers without * were called inactive; . = no result given.

SMILES	SMARCA2 act	ssDAF-12 act	hgDAF12 agonist	hcDAF-12 act	DAX1 inh-1	DAX1 inh-2	SMARCA2 conf	VP16 Luc act	hgDAF12 ag	LXRb DAF12 ctr	others
O=C(c1ccccc1)c1ccc2c(c1)OCCCO2	11*	0	15*	6.2*	1	4.6*	8.1*	8.9*	18*	1
Cc1ccc(NC(=O)c2cc3nc(C)cc(C)n3n2)cc1	9.4*	1	16*	8.5*	4.3*	0	10*	7.9*	17*	1	LXR ag=1;hcDAF12 conf=5
Fc1ccc(Cn2ccc3ccc(-c4ccc5ccn(Cc6ccc(F)cc6F)c5c4)cc32)c(F)c1	-1	-1	2	1	0	.	.	.	.	.
CN(C)c1ccc(/C=C(\C#N)c2ccccn2)cc1	0	-1	0	1	2	-4	.	.	.	.
O=C(CCc1ccccc1)N[C@H]1[C@H](OC(=O)c2cnccn2)CCC[C@]12C(=O)N(Cc1ccccc1)c1ccccc12	1	-1	-1	0	0	.	.	.	.	.
CSc1ccc(-c2cc(=O)c3ccccc3o2)cc1	12*	3.1*	18*	10*	3.9*	1	6	12*	18*	1
O=C(N/N=C/c1ccc(Br)s1)c1ccccn1	11*	1	14*	8.2*	4.5*	2	14*	9.0*	14*	1	LXR ag=1;hcDAF12 conf=4
O=C(N/N=C\c1ccccn1)c1ccccc1O	13*	0	15*	0	0	1	-10	11*	3	0
Cc1ccn(-c2ccc(NC(=O)c3cccs3)cc2)n1	8.0*	0	17*	5	3	0	9.0*	7.9*	17*	1
COc1ccc(S[C@]2(C(=O)N3CCOCC3)CC(=O)N(C(=O)CCc3ccccc3)[C@@H]2c2ccc(OC)cc2)cc1	-1	-1	2	-1	-2	.	.	.	.	.
CC1CCCN(c2cccc3c2S(=O)(=O)N([C@H](C)c2ccccc2)C[C@@H](COCc2ccccc2)O3)C1 (some centres not stated)	-4	-1	0	0	0	.	.	.	.	.
COC(=O)c1ccccc1NC(=O)COc1ccc2c(c1)OCO2	-1	-1	0	1	1	0	.	.	.	.
CCc1ccc(-c2cnc3ccccc3n2)cc1NC(=O)CNC(=O)c1ccccc1	8.1*	1.1*	19*	13*	3	1	7	18*	9	1	LXR ag=2;hcDAF12 conf=6.6*
Cc1ccc(-c2cnc3ccccc3n2)cc1C	8.2*	1.5*	14*	14*	3	3	3	9.4*	20*	1	LXR ag=2;hcDAF12 conf=16*
CCC[C@H]1[C@@H](OC(=O)N2CCN(c3ccccc3)CC2)CC[C@@]23CCCN2C(=O)CCC[C@@H]13	.	-2	2	-3	.	.	.	.	.	.
Nc1nc2ccccc2[nH]1	2	-1	0	-1	0	1	.	.	.	.
CCc1cc2cc(C(=O)Nc3ccc(F)cc3)sc2s1	0	-1	2	-1	1	-1	.	.	.	.
O=C(c1ccco1)N1CCc2ccccc21	8.5*	-1	14*	3	3	1	4	4	8	0
COc1ccc(/C=N/n2cnnc2SCCO)cc1OC	1	-1	1	0	1	0	.	.	.	.
Cc1cc(C)n2nc(C(=O)Nc3ccc4c(c3)OCO4)cc2n1	11*	0	15*	4	4.2*	2	18*	9.7*	15*	1
COc1cc(/C=C2\SC(=S)N(Nc3ccccc3)C2=O)ccc1O	8.2*	-1	14*	5	2	1	7	11*	15*	1
O=C(Nc1ccc(OC(F)F)c(Cl)c1)c1cccc(OC(F)F)c1	.	.	.	.	.	-1	.	.	.	.
Nc1ccc2ccc(NS(=O)(=O)N3CCCCC3)cc2c1	2	-1	-3	-2	-3	.	.	.	.	.
COC(=O)C1CCN(C(=O)c2oc3c(Cl)cc(C)cc3c2C)CC1	9.1*	0	14*	4	2	1	7	11*	16*	1
COC(=O)C1=C(C)N(Cc2cccc(C(F)(F)F)c2)C(=NCc2ccc(OC)cc2)NC1c1ccccc1 (configuration not stated)	-5	-1	3	1	0	.	.	.	.	.
CCN(C(=O)[C@@H](C1CC1)[C@@H](O)c1ccc(Cl)cc1)c1ccccc1	0	-1	3	-2	0	.	.	.	.	.
